Test results reported in PubChem BioAssay (NCATS).
Results filed as inconclusive are left out. Active and inactive are the calls of the source. Unless noted, the call rests on the fitted dose curve; in most records, active means well fitted curve in the direction sought with a large enough effect; inconclusive means small, poorly fitted or top-dose-only effect, or another doubt; inactive means no such curve, though single readings can be large; an effect the other way counts as inactive or inconclusive.

Columns and labels:
[1] = Cell Viability - BJ (AID 421; calls by dose curve;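 further: potency means the concentration at half of the fitted maximal effect; cells exposed to compound for 40 hours at 37 °C before readout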); conditions: BJ fibroblast viability, qHTS
Procedure, shortened: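 Quantitative HTS: ATP depletion in BJ cells after 40 hr compound exposure in complete culture medium, detected with CellTiter-Glo; AC50 from standard Hill fits.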

[2] = Cell Viability - HepG2 (AID 433; calls by dose curve;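 further: potency means the concentration at half of the fitted maximal effect; potency for ATP loss meaning cytotoxicity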); conditions: qHTS
Procedure, shortened: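 HepG2 cells, 1500 per well, treated 40 hr at 37 °C in complete medium; viability from intracellular ATP by CellTiter-Glo luminescence. Normalized to DMSO and 100 uM tamoxifen; AC50 from Hill fit of qHTS concentration-response.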

[3] = Cell Viability - Renal Proximal Tubule (AID 545); conditions: renal proximal tubule cells viability, primary cells of rat origin; activity change, negative = cytotoxicity: at 91.7 µM (top of the series); further: nearly all actives have a fitted effect of over 40% in size
Procedure, shortened: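 Rat renal proximal tubule primary cells, 1000/well, exposed to compounds for 40 hr at 37 °C in complete medium; cellular ATP read by CellTiter-Glo luminescence. AC50 from concentration-response fitted with standard Hill equation.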

[4] = Cellular Toxicity (caspase-3) Jurkat (AID 655); conditions: Jurkat caspase-3 activation, luminescence; caspase-3 activation: at 92.2 µM (top of the series), DMSO = 0%, tamoxifen = 100%;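 further: cells exposed to compound for 16 h at 37 °C before reading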
Procedure, shortened: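 Jurkat cells (5000/well) in complete medium exposed 16 h at 37 C; caspase-3/7 activity read by Caspase-Glo luminescence after 20 min at room temperature. Normalized to DMSO and 100 uM tamoxifen; AC50 from Hill fits.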

[5] = MultiTox-Fluor Cytotoxicity Assay - LYMP1-001 - Dead Cells (AID 946); conditions: LYMP1-001 lymphoblastoid cells, dead-cell protease fluorescence; series mostly up to 92.2 µM;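 further: 0% = DMSO and 100% = tetraoctylammonium bromide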
Procedure, shortened: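 In this qHTS, 15 uM tetraoctylammonium bromide defined 100% and DMSO defined basal activity. Lymphoblastoid cells (LYMP1-001, 2500 per well) received compound for 16 hr at 37 C before a fluorogenic dead-cell substrate readout at 485/520 nm.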

[6] = Cell Viability - LYMP1-002 - Assay at 16 hr (AID 948); conditions: LYMP1-002 lymphoblastoid cell viability; series mostly up to 92.2 µM;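 further: 0% = DMSO alone and full effect = 92 µM tetraoctylammonium bromide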
Procedure, shortened: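 LYMP1-002 human lymphoblastoid cells, 2500/well, were treated with compounds for 16 hr at 37 C in complete medium. Viability was read as intracellular ATP by CellTiter-Glo luminescence, and AC50 was derived from a Hill fit to concentration-response data.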

[7] = MultiTox-Fluor Cytotoxicity Assay - LYMP1-002 - Live Cells (AID 955); conditions: LYMP1-002 lymphoblastoid live-cell protease fluorescence viability; series mostly up to 46.1 µM;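 further: cells exposed to compound for 16 hours; on the % scale 0 is the no-effect control and ±100 the full control effect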
Procedure, shortened: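 After 16 h compound exposure at 37 C, live LYMP1-002 lymphoblastoid cells (2500/well) were quantified by cleavage of cell-permeant GF-AFC substrate, read at 405/510 nm after 60 min. Concentration-response fitted with Hill equation for AC50.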

[8] = MultiTox-Fluor Cytotoxicity Assay - LYMP1-003 - Dead Cells (AID 961); conditions: LYMP1-003 lymphoblastoid cells, dead-cell protease fluorescence; series mostly up to 92.2 µM;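 further: 0% = DMSO and 100% = tetraoctylammonium bromide; nearly all actives have a fitted effect of over 70% in size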
Procedure, shortened: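 Acute toxicity is scored as increased dead-cell protease activity in human lymphoblastoid LYMP1-003 cells after 16 h compound exposure in complete culture medium. Activity is normalized to DMSO basal and 15 uM tetraoctylammonium bromide as full response.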

[9] = Cell Viability - LYMP2-004 (AID 966); conditions: LYMP2-004 lymphoblastoid cell viability, qHTS; series mostly up to 92.2 µM;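 further: plate controls were DMSO only for no effect and tetraoctylammonium bromide control for full effect; nearly all actives have a fitted effect of over 65% in size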
Procedure, shortened: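 AC50 values come from Hill modelling of concentration-dependent loss of intracellular ATP, measured by CellTiter-Glo luminescence. Human LYMP2-004 lymphoblastoid cells (2500/well) were exposed to compound for 24 h at 37 C.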

[10] = Cell Viability - LYMP2-011 (AID 969); conditions: LYMP2-011 lymphoblastoid cells viability; series mostly up to 92.2 µM;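 further: 0% = DMSO only and full inhibition = 92 µM tetraoctylammonium bromide; nearly all actives have a fitted effect of over 60% in size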
Procedure, shortened: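 Cytotoxicity qHTS with ATP content as read-out: lymphoblastoid cells (2500/well) exposed to compound for 24 h at 37 C, then luciferase luminescence measured. Concentration-response data fitted with the standard Hill equation to give AC50.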

[11] = Cell Viability - LYMP2-017 (AID 972); conditions: LYMP2-017 lymphoblastoid cell viability; series mostly up to 92.2 µM; further: on the % scale 0 is the no-effect control and ±100 the full control effect; nearly all actives have a fitted effect of over 55% in size
Procedure, shortened: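 CellTiter-Glo luminescence (cellular ATP, 30 min RT) measured cytotoxicity after 24 hr compound treatment at 37 C. Cells were a human lymphoblastoid line, LYMP2-017, plated at 2500/well and incubated 5 hr first; concentration-response fitted with Hill equation for AC50.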

[12] = Cell Viability - LYMP2-007 (AID 979); conditions: LYMP2-007 lymphoblastoid cell viability; series mostly up to 92.2 µM;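 further: cells exposed to compound for 24 h before reading; 0% = DMSO only and the negative end = 92 µM tetraoctylammonium bromide; nearly all actives have a fitted effect of over 60% in size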
Procedure, shortened: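 AC50 values come from Hill-equation fits of luminescent intracellular ATP (CellTiter-Glo, 30 min, room temperature) following 24 h compound exposure at 37 C. Cells: LYMP2-007 lymphoblastoid line, 2500 per well, in complete culture medium.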

[13] = Cell Viability - LYMP2-014 (AID 983); conditions: LYMP2-014 lymphoblastoid cells, viability qHTS; series mostly up to 92.2 µM;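 further: plate controls were DMSO only for no effect and 92 µM tetraoctylammonium bromide for full effect; nearly all actives have a fitted effect of over 50% in size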
Procedure, shortened: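 Intracellular ATP loss, read by luciferase luminescence, measures acute cytotoxicity after 24 h compound exposure of lymphoblastoid LYMP2-014 cells (2500/well, 37 C). Concentration-response data fitted to the Hill equation for AC50.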

[14] = Cell Viability - LYMP2-016 (AID 984); conditions: LYMP2-016 lymphoblastoid cell viability, qHTS; series mostly up to 92.2 µM; further: on the % scale 0 is the no-effect control and ±100 the full control effect; nearly all actives have a fitted effect of over 55% in size
Procedure, shortened: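 Human lymphoblastoid LYMP2-016 cells, 2500 per well, treated with compounds for 24 h at 37 C. Viability read as intracellular ATP by CellTiter-Glo luminescence after 30 min at room temperature; AC50 from Hill fits of concentration-response.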

[15] = Cell Viability - LYMP2-018 (AID 985); conditions: LYMP2-018 lymphoblastoid cells, viability (qHTS); series mostly up to 92.2 µM;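 further: plate controls were DMSO only for no effect and tetraoctylammonium bromide at 92 µM for full effect; nearly all actives have a fitted effect of over 50% in size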
Procedure, shortened: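 Viability read as CellTiter-Glo luminescence (cellular ATP) after 24 hr compound exposure at 37 C of 2500 LYMP2-018 lymphoblastoid cells/well, pre-plated 5 hr. Hill-equation modelling gave AC50.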

[16] = Cell Viability - LYMP2-020 (AID 986); conditions: series mostly up to 92.2 µM;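 further: plate controls were DMSO only for no effect and tetraoctylammonium bromide at 92 µM for full effect; nearly all actives have a fitted effect of over 55% in size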
Procedure, shortened: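 Cytotoxicity in qHTS format: luminescent ATP readout from CellTiter-Glo after 24 h compound exposure at 37 C in complete medium. LYMP2-020 lymphoblastoid cells were seeded at 2500/well; concentration-response data fitted to the Hill equation for AC50.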

[17] = Cell Viability - LYMP2-022 (AID 987); conditions: LYMP2-022 lymphoblastoid cell viability; series mostly up to 92.2 µM;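 further: 0% = DMSO alone and full effect = tetraoctylammonium bromide at 92 µM; nearly all actives have a fitted effect of over 55% in size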
Procedure, shortened: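 Cytotoxicity read as decreased cellular ATP (CellTiter-Glo luminescence, 30 min room temperature) after 24 hours compound exposure of 2500 lymphoblastoid LYMP2-022 cells/well at 37 C. Concentration-response data fitted with standard Hill equation for AC50.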

[18] = Cell Viability - LYMP1-002 - Assay at 24 hr (AID 993); conditions: LYMP1-002 lymphoblastoid cells viability; series mostly up to 92.2 µM; further: on the % scale 0 is the no-effect control and ±100 the full control effect
Procedure, shortened: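 qHTS cytotoxicity at 24 h: CellTiter-Glo ATP luminescence in lymphoblastoid line LYMP1-002 incubated with compound at 37 °C. Concentration-response modeled with the Hill equation for AC50; tetraoctylammonium bromide served as positive control.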

[19] = qHTS assay for environmental chemicals that activate the Aryl hydrocarbon Receptor (AhR) signaling pathway (AID 651777); conditions: 1A2-DRE human hepatoma cells, luciferase, 24 h; activation: hits give high values; further: % of control where 0% means no effect; nearly all actives have a fitted effect of over 15% in size
Procedure, shortened: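 Concentration–response screening used 1,200 1A2-DRE cells per well, 24 hr compound exposure (37 C, 5% CO2), and One-Glo luminescence as the AhR-driven CYP1A2 reporter signal.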

[20] = molecular target: Nuclear receptor subfamily 1 group I member 2 (Rattus norvegicus) (UniProt Q9R1A7); experiment: qHTS assay for small molecule activators of the rat pregnane X receptor (rPXR) signaling pathway (AID 651751; call rule not given here; further: 0% is about no effect); conditions: rPXR reporter cells, luciferase (One-Glo), 24 h
Nuclear receptor subfamily 1 group I member 2 (Rattus norvegicus), sequence (Q9R1A7 whole entry, looked up): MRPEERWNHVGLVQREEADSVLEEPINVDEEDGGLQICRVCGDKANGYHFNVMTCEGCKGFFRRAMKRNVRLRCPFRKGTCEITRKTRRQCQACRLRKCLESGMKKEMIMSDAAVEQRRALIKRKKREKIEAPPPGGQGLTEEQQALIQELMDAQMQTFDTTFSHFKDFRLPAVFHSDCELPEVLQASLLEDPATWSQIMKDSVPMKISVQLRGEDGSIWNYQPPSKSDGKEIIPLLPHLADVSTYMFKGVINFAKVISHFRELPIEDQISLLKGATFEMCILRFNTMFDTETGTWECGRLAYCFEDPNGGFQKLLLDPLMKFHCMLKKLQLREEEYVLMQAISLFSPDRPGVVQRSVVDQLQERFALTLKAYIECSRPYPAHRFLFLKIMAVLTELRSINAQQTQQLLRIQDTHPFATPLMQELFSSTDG

NC(=O)c1ccc([N+](=O)[O-])cc1
inactive: Potency [1] > 92 µM | Potency [2] > 92 µM | Potency [3] | Potency [4] | Potency [5] | Potency [6] | outcome [7] | Potency [8] | Potency [9] | Potency [10] | Potency [11] | Potency [12] | Potency [13] | Potency [14] | Potency [15] | Potency [16] | Potency [17] | Potency [18] | activation [19] -1.24% | max response [20] -2.18%

CCCCNCC
inactive: Potency [1] > 92 µM | Potency [2] > 92 µM | Potency [3] | Potency [4] | Potency [5] | Potency [6] | outcome [7] | Potency [8] | Potency [9] | Potency [10] | Potency [11] | Potency [12] | Potency [13] | Potency [14] | Potency [15] | Potency [16] | Potency [17] | Potency [18] | activation [19] -0.56% | max response [20] 1.14%

CCCCCCc1ccc(-c2ccc(C#N)cc2)cc1
inactive: Potency [1] > 92 µM | Potency [2] > 92 µM | Potency [3] | Potency [4] | Potency [5] | Potency [6] | outcome [7] | Potency [8] | Potency [9] | Potency [10] | Potency [11] | Potency [12] | Potency [13] | Potency [14] | Potency [15] | Potency [16] | Potency [17] | Potency [18] | max response [20] -10.6%

C=Cc1cccc(C)c1
inactive: Potency [1] > 92 µM | Potency [2] > 92 µM | Potency [3] | Potency [4] | Potency [5] | Potency [6] | outcome [7] | Potency [8] | Potency [9] | Potency [10] | Potency [11] | Potency [12] | Potency [13] | Potency [14] | Potency [15] | Potency [16] | Potency [17] | Potency [18] | activation [19] -0.0469% | max response [20] 3.54%

CCCCCCN
inactive: Potency [1] > 92 µM | Potency [2] > 92 µM | Potency [3] | Potency [4] | Potency [5] | Potency [6] | outcome [7] | Potency [8] | Potency [9] | Potency [10] | Potency [11] | Potency [12] | Potency [13] | Potency [14] | Potency [15] | Potency [16] | Potency [17] | Potency [18] | activation [19] -0.159% | max response [20] -1.94%

C1CCCNCC1
inactive: Potency [1] > 92 µM | Potency [2] > 92 µM | Potency [3] | Potency [4] | Potency [5] | Potency [6] | outcome [7] | Potency [8] | Potency [9] | Potency [10] | Potency [11] | Potency [12] | Potency [13] | Potency [14] | Potency [15] | Potency [16] | Potency [17] | Potency [18] | activation [19] 0.178% | max response [20] 1.16%

CC(C)COC(=O)COc1cc(Cl)c(Cl)cc1Cl
inactive: Potency [1] > 92 µM | Potency [2] > 92 µM | Potency [3] | Potency [4] | Potency [5] | Potency [6] | outcome [7] | Potency [8] | Potency [9] | Potency [10] | Potency [11] | Potency [12] | Potency [13] | Potency [14] | Potency [15] | Potency [16] | Potency [17] | Potency [18] | activation [19] 1.79% | max response [20] -2.47%

c1ccc(SCCSc2ccccc2)cc1
inactive: Potency [1] > 92 µM | Potency [2] > 92 µM | Potency [3] | Potency [4] | Potency [5] | Potency [6] | outcome [7] | Potency [8] | Potency [9] | Potency [10] | Potency [11] | Potency [12] | Potency [13] | Potency [14] | Potency [15] | Potency [16] | Potency [17] | Potency [18] | activation [19] 14.7%

Cc1ccc2ccc3cccc4ccc1c2c34
inactive: Potency [1] > 92 µM | Potency [2] > 92 µM | Potency [3] | Potency [4] | Potency [5] | Potency [6] | outcome [7] | Potency [8] | Potency [9] | Potency [10] | Potency [11] | Potency [12] | Potency [13] | Potency [14] | Potency [15] | Potency [16] | Potency [17] | Potency [18] | activation [19] 5.12% | max response [20] 10%

CC(C)S
inactive: Potency [1] > 92 µM | Potency [2] > 92 µM | Potency [3] | Potency [4] | Potency [5] | Potency [6] | outcome [7] | Potency [8] | Potency [9] | Potency [10] | Potency [11] | Potency [12] | Potency [13] | Potency [14] | Potency [15] | Potency [16] | Potency [17] | Potency [18] | activation [19] -2.58% | max response [20] -6.45%

CC(C)OCC1CO1 (stereo not drawn)
inactive: Potency [1] > 92 µM | Potency [2] > 92 µM | Potency [3] | Potency [4] | Potency [5] | Potency [6] | outcome [7] | Potency [8] | Potency [9] | Potency [10] | Potency [11] | Potency [12] | Potency [13] | Potency [14] | Potency [15] | Potency [16] | Potency [17] | Potency [18] | activation [19] 0.457% | max response [20] 3.69%

Nc1cc(C(=O)O)c(O)c(S(=O)(=O)O)c1
inactive: Potency [1] > 92 µM | Potency [2] > 92 µM | Potency [3] | Potency [4] | Potency [5] | Potency [6] | outcome [7] | Potency [8] | Potency [9] | Potency [10] | Potency [11] | Potency [12] | Potency [13] | Potency [14] | Potency [15] | Potency [16] | Potency [17] | Potency [18] | activation [19] -2.49% | max response [20] 1.39%
